HEK293 tox = qHTS of GLP-1 Receptor Inverse Agonists: Cytotox Screen | HEK293 cAMP-luciferase reporter cells, luminescence, 24 h | Potency, µM (series often up to 38.3 µM), for the others: at the highest dose activity change, negative = inhibition, actives largely listed as inhibitors | hit rate 0.13% among 410,000 | AID 624418, 2012;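 further: loss of luciferase light is scored as toxicity; on the % scale 0 is the no-effect control and ±100 the full control effect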
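Compound-treated cells are incubated 24 hr at 37 deg C under 5% CO2 after a 12 hour attachment period, then luciferase detection reagent is added and luminescence is measured following 12 min at room temperature; lowered signal indicates toxicity.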
PTHR1 agonist = qHTS for PTHR1 Agonists: Primary Screen | AID 743266, 2014 | hit rate 0.075% among 410,000 | Parathyroid hormone/parathyroid hormone-related peptide receptor (Homo sapiens), Q03431 | Potency, µM (doses to about 115 µM), inactives show top-dose activation, usual class: activators | HEK293 GP2 PTHR1 cells, GloSensor cAMP luminescence, 1 h; further: nearly all actives have a fitted effect of over 55% in size
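HEK-293-derived GP2 cells expressing PTHR1 and a GloSensor cAMP reporter, 3,000/well, plated overnight, given luciferin plus IBMX (each 0.5 mM as added) for 1 h at 37 °C, then compound for 1 h at 37 °C. Luminescence was read after 15 min at room temperature.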
GLP-1R inv ag = qHTS of GLP-1 Receptor Inverse Agonists (Inhibition Mode). HEK293 GLP-1R CRE-luciferase, luminescence, 24 h; GLP-1R form is constitutively active. Potency, µM (highest dose often 38.3 µM), for inactives: at the highest dose activity change, negative = inhibition, actives largely listed as inhibitors. hit rate 1.6% among 410,000. Glucagon-like peptide 1 receptor (Homo sapiens), P43220. AID 624417, 2012; further: on the % scale 0 is the no-effect control and ±100 the full control effect; nearly all actives have a fitted effect of over 55% in size
Target sequence (P43220 whole entry, looked up): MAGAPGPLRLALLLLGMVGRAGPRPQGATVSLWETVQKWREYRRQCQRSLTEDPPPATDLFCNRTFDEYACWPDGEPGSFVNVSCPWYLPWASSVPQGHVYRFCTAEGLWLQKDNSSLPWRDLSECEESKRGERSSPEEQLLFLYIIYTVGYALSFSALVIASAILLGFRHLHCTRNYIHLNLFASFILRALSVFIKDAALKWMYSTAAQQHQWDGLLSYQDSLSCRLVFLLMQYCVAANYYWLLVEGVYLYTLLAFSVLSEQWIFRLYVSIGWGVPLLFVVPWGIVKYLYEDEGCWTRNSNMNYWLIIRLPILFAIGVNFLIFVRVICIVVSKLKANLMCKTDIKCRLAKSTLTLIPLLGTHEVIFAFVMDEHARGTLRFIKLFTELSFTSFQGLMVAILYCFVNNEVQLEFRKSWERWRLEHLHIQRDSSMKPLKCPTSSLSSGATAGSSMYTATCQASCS
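GLP-1R inverse agonism mode: basal reporter luminescence in engineered HEK293 cells measured after one day of compound exposure at 37 deg C, with a 12 min room-temperature detection step.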
GCN5L2 inh = qHTS Assay for Inhibitors of GCN5L2; Histone acetyltransferase KAT2A (Homo sapiens), Q92830; GCN5L2 HAT assay, ThioGlo1 CoA-SH fluorescence; Potency, µM (series often up to 58.9 µM), inactives show at the highest dose activity change, negative = inhibition, most hits filed as inhibitors; hit rate 0.21% among 390,000; AID 504327, 2011; further: on the % scale 0 is the no-effect control and ±100 the full control effect
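Enzyme at 20nM final was mixed with library compounds for 15 min at room temperature. Peptide H3(1-25) at 75uM, acetyl-CoA at 70uM and ThioGlo1 at 50uM were then added. Plates were read immediately and after 20 min (Ex340nm/Em540nm).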
RGS4 inh = Inhibitors of Regulator of G Protein Signaling (RGS) 4: qHTS; Regulator of G-protein signaling 4 (Homo sapiens), P49798; hit rate 0.039% among 390,000; AID 504845, 2011; Transcreener GDP fluorescence polarization, RGS4-accelerated GTP hydrolysis; Potency, µM (series often up to 114 µM), for the others: at the highest dose activity change, negative = inhibition, usual class: inhibitors; further: on the % scale 0 is the no-effect control and ±100 the full control effect; nearly all actives have a fitted effect of over 75% in size
Target sequence (P49798 whole entry, looked up): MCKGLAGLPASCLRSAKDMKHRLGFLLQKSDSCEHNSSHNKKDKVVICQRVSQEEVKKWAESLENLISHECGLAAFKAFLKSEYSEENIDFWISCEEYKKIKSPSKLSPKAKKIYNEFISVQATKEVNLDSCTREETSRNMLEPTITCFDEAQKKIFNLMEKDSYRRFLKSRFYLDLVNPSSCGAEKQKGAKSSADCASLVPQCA
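MLSMR compounds (23 nl, pin-transferred) preincubated 10 min at room temperature with a 500nM (2x) first reagent, then RGS4 at 900nM (2x) plus Transcreener GDP mix added; fluorescence polarization (620/688 nm) read before and after 90 min at 30 °C.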
GLP1R ag = qHTS of GLP-1 Receptor Agonists; Glucagon-like peptide 1 receptor (Homo sapiens), P43220; HEK293 GLP-1R CRE-luciferase, luminescence, 4-6 h; cells express a hypersensitive GLP-1R form; Potency, µM (titrated, usually from 45.6 µM), for inactives: at the highest dose activation, actives largely listed as activators; hit rate 0.007% among 380,000; further: % of control where 0% means no effect
* hit, by the source's call; i = inactive; ? = inconclusive; · = no result shown; ! = a repeat was not active; [ ] = dose if it differs, or a comment. In the library only some 1.8% were active in any assay of this set; here they are far more common. The call rests on the fitted dose curve; in most records, active means well fitted curve in the direction sought with a large enough effect; inconclusive means small, poorly fitted or top-dose-only effect, or another doubt; inactive means no such curve, though single readings can be large; an effect the other way counts as inactive or inconclusive. Potency means the concentration at half of the fitted maximal effect.

SMILES	HEK293 tox	PTHR1 agonist	GLP-1R inv ag	GCN5L2 inh	RGS4 inh	GLP1R ag
C/C(=N\NC(=S)Nc1ccc(C)cc1)c1cccc(N)c1	4.5µM*	i	?	-1%	-27%	10%
Cc1ccc(S(=O)(=O)Cc2nc(-c3ccc(C(=O)NCc4ccccc4F)cc3)oc2C)cc1	·	·	·	25µM*	-3%	·
O=C(N/N=C/c1ccc(O)cc1)c1ccc(COc2cc(Cl)ccc2Cl)o1	-28%	-12%	1.4µM*	-19%	10%	-4%
CCc1ccc(NC(=O)CCn2nc(-c3ccccc3OC)c3c(C)cc(C)nc32)cc1	-19%	-6%	?	-10%	?	-2%
S=C1Cc2ccccc2N1	-1%	i	1µM*	8%	?	-1%
Cc1ccc2c(C)c(C(=O)N(Cc3ccc(N(C)C)cc3)Cc3ccco3)oc2c1C	3%	-48%	-21%	-6%	-6%	·
CC(=O)NC1=C(Nc2ccc(N(C)C)cc2)C(=O)c2ccccc2C1=O	?	i	4µM*	0%	?	-1%
COc1ccc(NC(=O)c2ccc(S(=O)(=O)N3CCOCC3)o2)cc1	0%	-9%	-21%	-4%	3%	-8%
CCn1c(=O)c(C(=O)NCCc2ccccc2)c(O)c2ccccc21	7%	-5%[57.5 µM]	?	-19%	-1%	1%
Cc1ccc(C2(c3ccccc3)NC(=O)N(CC(=O)NCc3ccccc3)C2=O)cc1C (stereo not given)	-17%	-8%	6.3µM*	-12%	-2%	0%
COc1ccc(/C=N/NC(=O)c2ccc3ccccc3c2)cc1OS(=O)(=O)c1ccc(NC(C)=O)cc1	2.2µM*	i	-1%	-12%	-37%	-1%
CC(C)(C)NC(=O)C(c1ccncc1)N(C(=O)Cn1nnc(-c2ccc(F)cc2)n1)c1cccc(F)c1 (stereo not given)	10%	10µM*	0%	-4%	47%	-7%
CC1(Cc2cc(Cl)ccc2C(F)(F)F)C(=O)Nc2ccc(-c3ccc(F)c(Cl)c3)cc21 (stereo not given)	11µM*	i	?	·	·	-26%
CCN(CC)CCNC(=O)c1ccc(NC(=O)c2cn(-c3ccccc3)nc2-c2cccs2)cc1	-9%	-23%	?	-20%	-38%	15%
COc1cc2c3cc1Oc1cc(ccc1O)CC1c4c(cc(OC)c(O)c4Oc4ccc(cc4)CC3N(C)CC2)CC[N+]1(C)C (stereo not given)	·	·	·	0%	·	·
CCOC(=O)c1sc(NC(=S)NC(=O)C2CCCC2)cc1C	-4%	-30%	?	-16%	-20%	13%
O=c1c2c([nH]n1-c1ccccc1)C[C@@H](C1CCCCC1)O[C@H]2c1ccc(F)cc1	-29%	-18%	2.2µM*	·	·	-3%
O=C1C(Nc2cccc(O)c2)=C(N2CCCCC2)C(=O)c2ccccc21	3.5µM*	-12%	?	-5%	-15%	5%
CCN(CC)CCOCCOC(=O)C(CC)(CC)c1ccccc1 (tested in a mixture with another compound)	·	·	·	-5%	·	2%
Cc1ccc(O)c(-c2cc(-c3ccccc3[N+](=O)[O-])[nH]n2)c1	?	-14%	?	-11%	-11%	-1%
Cc1c(Cc2ccccc2)c(=O)oc2cc(O)cc(O)c12	261%	-23%	?	-7%	5%	3%
Cc1ccccc1CN1CCN(S(C)(=O)=O)CC1	6%	?	5%	0%	-7%	1%
CC1(C)SC(=S)N(/N=C/c2ccc(O)cc2)C1N(O)C(=O)Nc1ccc([N+](=O)[O-])cc1 (stereo not given)	-28%	-37%[57.5 µM]	2.8µM*	-4%	-12%	-22%
Cc1cccc(COc2ccc(/C=C3/C(=O)N(C)C(=S)N3C)cc2)c1	10%	i	4%	-6%	6%	5%
O=C(NCc1ccc(F)cc1)c1cc2c(=O)n3ccccc3nc2s1	7%	i	5%	-7%	-30%	·
SMILES	HEK293 tox	PTHR1 agonist	GLP-1R inv ag	GCN5L2 inh	RGS4 inh	GLP1R ag
Cc1coc2c1C(=O)C(=O)c1c-2ccc2c1CCCC2(C)C	-9%	-65%	-22%	28µM*	?	-2%
CC1CN(c2ccc([N+](=O)[O-])c(NCCOc3ccccc3)c2)CC(C)N1 (stereo not given)	?	i	?	-3%	1%	15%
CCOc1ccc(S(=O)(=O)N2CCC(C(=O)Nc3ccc(C)c(S(=O)(=O)N4CCOCC4)c3)CC2)cc1	-6%	-29%	?	·	-12%	-6%
CC(=O)Oc1c(-c2ccco2)oc2ccccc2c1=O	4%[0.307 µM]	i	7%[0.307 µM]	-3%	16%	1%
COc1ccc(C2=NS(=O)(=O)N(C)C(C(=O)Nc3cc(C)ccc3O)=C2)cc1OC	-20%	-53%	29%	35µM*!	1%	-2%
Cc1ccc([N+](=O)[O-])cc1S(=O)(=O)Nc1cccc(S(=O)(=O)NC2=NCCC2)c1	5%	-25%	-1%	4%	-10%	3%
CC(C)n1c(=O)c2ccccc2n1Cc1cn(-c2ccccc2)nn1	4%	?	1%	·	·	5%
CCCN(CC(=O)Nc1ccccc1OC)C(=O)c1cc(-c2ccccc2)nn1-c1ccccc1	4%	-26%	10µM*	-18%	-12%	8%
O=C(CSc1nc(N2CCCCC2)nc(N2CCCCC2)n1)N1CCN(c2ccccc2)CC1	-21%	-6%[57.5 µM]	2.8µM*	-10%	-6%	0%
COc1ccc(C(NC(C)=O)c2ccc3cccnc3c2O)c(OC)c1 (stereo not given)	?	i	3.5µM*	0%	?	0%
CSc1ccc(Cl)c(C(=O)NCCOc2cc(C(C)C)ccc2C)c1	3%	i	11µM*	-13%	-40%	-3%
CC1(C)Oc2c(ccc(O)c2CN2CCOCC2)C2=C1CCCC2	-6%	i	7.1µM*	·	-24%	2%
O=C(/C=C/c1ccccc1)Nc1scc(-c2ccccc2)c1C(=O)O	-24%	-43%	?	2%	6%	1%
Fc1ccc2c(-c3cccc(C(F)(F)F)c3)c(-c3ccccc3)ncc2c1	-1%	i	?	-11%	8%	12%

Screening results: PubChem, National Center for Advancing Translational Sciences (NCATS)
